Assay outcomes as filed in PubChem BioAssay.
Sampled rows, rich in hits. Any-hit rate of the full collection: about 3.3%.
ERa SRC1 inh: blocks coactivator binding to human estrogen receptor alpha; TR-FRET ER-alpha LBD / SRC-1 peptide, estradiol-bound; inhibition, % at 25.6 µM; 86,000 compounds, 1.7% hits; AID 629; in the data active = inhibition above about 50%;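 note: 0% = receptor plus peptide control and 100% = peptide only without receptor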
Target sequence (P03372 whole entry, looked up, the tested form may be a part): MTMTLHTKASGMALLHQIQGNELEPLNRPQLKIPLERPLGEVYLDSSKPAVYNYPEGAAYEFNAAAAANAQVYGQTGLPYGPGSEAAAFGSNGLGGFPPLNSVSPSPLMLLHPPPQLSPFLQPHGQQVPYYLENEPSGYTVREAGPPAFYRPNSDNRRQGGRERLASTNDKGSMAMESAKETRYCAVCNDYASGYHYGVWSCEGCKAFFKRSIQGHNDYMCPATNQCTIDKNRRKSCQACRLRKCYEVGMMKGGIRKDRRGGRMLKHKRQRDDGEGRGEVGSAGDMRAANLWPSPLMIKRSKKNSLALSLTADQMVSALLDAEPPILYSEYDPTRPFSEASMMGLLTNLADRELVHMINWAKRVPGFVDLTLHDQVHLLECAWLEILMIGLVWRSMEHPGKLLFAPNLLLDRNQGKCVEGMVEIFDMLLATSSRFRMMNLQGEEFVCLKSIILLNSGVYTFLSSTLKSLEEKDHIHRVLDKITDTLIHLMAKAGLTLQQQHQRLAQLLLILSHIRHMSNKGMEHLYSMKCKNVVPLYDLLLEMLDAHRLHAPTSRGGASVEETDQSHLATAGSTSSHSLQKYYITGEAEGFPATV
Smad3 FoxH1 inh: inhibitors of human Smad3 transcription factor binding | P84022 | TR-FRET Smad3/Dy647-FoxH1 peptide binding, europium anti-His | inhibition, % at 25 µM | 88,000 compounds, 0.29% hits;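 active = compounds that reduce the energy-transfer binding signal between the protein and its labelled peptide by more than half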;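 note: 0% = Smad3 plus labelled peptide maximal FRET and 100% = peptide-only background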
ERb SRC1 inh: blocks coactivator binding to human estrogen receptor beta | Q92731 | TR-FRET ER-beta LBD / SRC1-Cy5 peptide binding; receptor agonist-loaded with 1 µM estradiol | inhibition, % at 25.6 µM | 86,000 compounds, 1.3% hits;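 active = compounds whose percent inhibition of the receptor-coactivator binding signal exceeds about 50% in the single-dose screen, limit read from the data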;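 note: 0% = receptor plus peptide wells without compound and 100% = peptide-only wells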
FAK inh: inhibitors of human focal adhesion kinase; Q05397; 97,000 compounds, 0.84% hits; inhibition, %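 (tested at 7 µM)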; biochemical FAK kinase activity assay;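 note: 0% = DMSO and 100% = reference compound high control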
ERa SRC1 pot: enhances coactivator binding to human estrogen receptor alpha; P03372; TR-FRET ERalpha-LBD/SRC-Cy5 coactivator binding, 2 h; 100 = basal binding, no effect; coactivator binding (% of control), % at 25.6 µM; 86,000 compounds, 1.3% hits; in the data active = activity above about 200%;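 note: binding measured in presence of low estradiol as agonist stimulus; 0% = peptide alone without receptor and 100% = receptor with peptide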
Calb biofilm kill: kills Candida albicans biofilms | C. albicans biofilm + clotrimazole, Alamar Blue | 85,000 compounds, 0.14% hits | inhibition, % at 6 µM;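 active = inhibition above 20%; inactive = inhibition below 20%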;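 note: preformed 24 hr biofilms exposed to compound for 48 hr; 0% = biofilm without compound and 100% = blank killed by clotrimazole plus chlorhexidine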
FAK inh confirm: FAK (human) inhibition confirmed | shares compounds with FAK inh | FAK kinase biochemical inhibition assay | inhibition, % at 7 µM | 750 compounds, 28% hits
Active calls of the source: *; nt = no result given; + = active, no number; [ ] = remark or other dose. Cut-off read from the data, not from the text of the source, unless noted: active = inhibition above about 19%; inactive = the rest.

SMILES	ERa SRC1 inh	Smad3 FoxH1 inh	ERb SRC1 inh	FAK inh	ERa SRC1 pot	Calb biofilm kill	FAK inh confirm
CCOc1ccc(-c2nn3c(-c4ccc(F)cc4)nnc3s2)cc1	2	32	-4	2	180	-2	nt
COc1ccc(C2c3sc(=O)[nH]c3SC3C4CCC(C4)C23)cc1OC (centres undefined)	22	3	3	5	40	4	nt
COC(=O)c1sccc1-c1ccc(C(=O)Nc2cccc(Cl)c2)o1	nt	nt	nt	26*	nt	nt	7
C[N+]1(C)CCC(=C2c3ccccc3CC(=O)c3sccc32)CC1	-14	-13	-10	27*	77	4	-1
CCOC(=O)C1CCN(C(=O)Nc2ccc3nc(-c4ccco4)c(-c4ccco4)nc3c2)CC1	96*[fluorescence artefact?]	19	95*[fluorescence artefact?]	93*	31	7	5
CCOc1cccc(CNc2ccc(O)cc2)c1OCc1ccc(Cl)cc1Cl	nt	nt	nt	29*	nt	nt	0
CC1(C)CC(=O)C2=C(C1)N(Cc1ccco1)C(=O)C2(NC(=O)C1CCCCC1)C(F)(F)F (centres undefined)	9	11	-1	1	109	2	nt
O=C1C(Cl)=C(Sc2nnc3c4ccccc4c4ccccc4c3n2)C(=O)c2ccccc21	nt	5	nt	nt	nt	nt	nt
Cc1cc(N)ccc1N1CCCC1	nt	nt	nt	74*	nt	nt	58*
CCC1(C)N(O)C(C)(C)C(c2ccc(F)cc2)=[N+]1[O-] (centres undefined)	-3	19	25	0	101	5	nt
Cc1ccc2nsnc2c1S(=O)(=O)Nc1cccc2nsnc12	-6	-6	11	71*	95	9	48*
C=CC[C@@H](C(=O)O)c1ccccc1	nt	-7	nt	nt	nt	nt	nt
COc1ccc2c(c1)CCc1c(C(=O)Nc3ccn(Cc4ccc(C)cc4)n3)noc1-2	21	-3	13	26*	118	5	-1
O=C(NCc1ccco1)c1ccc(Cn2c(=O)c3sccc3n(Cc3cccc(F)c3)c2=O)cc1	57*[fluorescence artefact?]	-6	25	7	142	7	nt
CC(C)(CS(=O)(=O)[O-])NC(=O)CC[N+](C)(C)CCO	-5	21	1	28*	104	4	6
O=C(NCc1cccc(C(F)(F)F)c1)C1CCN(c2ncccn2)CC1	-3	6	-8	-3	88	12	nt
Cc1cc(C(=O)CSc2nnc(-c3ccco3)o2)c(C)n1-c1ccc2c(c1)OCCO2	-6	-7	9	0	117	0	nt
CCc1c(C)nc(SCC(=O)c2cccs2)c(C#N)c1C	19	11	53*	30*	138	-1	26*
CCCCN(CCCNC(=O)c1ccc2nc(N3CCOCC3)sc2c1)Cc1ccccc1	-2	-7	-8	1	98	1	nt
Cc1nc(SCC(=O)NCc2ccccc2)c2oc3ccccc3c2n1	0	-3	-12	0	+[fluorescence artefact?]	-2	nt
CCOC(=O)c1cc2sc(C)cc2n1CC(=O)N(CC)CC	-8	-6	-23	30*	97	-4	0
Clc1ccc2[nH]c3c(NCC4CCCO4)ncnc3c2c1 (centres undefined)	11	-17	5	22*	108	0	10
Cc1ccc(-c2nc3ccccc3s2)cc1NC(=O)c1cc(-n2cnnc2)ccc1Cl	nt	nt	nt	29*	nt	nt	7
CN1C(=O)c2cccc3c(S(=O)(=O)NCc4ccco4)ccc1c23	-5	6	-8	36*	101	3	21*
Cc1cc(=O)[nH]c(SCC(=O)c2ccc(C(C)C)cc2)n1	nt	nt	nt	-7	nt	nt	nt
SMILES	ERa SRC1 inh	Smad3 FoxH1 inh	ERb SRC1 inh	FAK inh	ERa SRC1 pot	Calb biofilm kill	FAK inh confirm
COCCCNC(=O)Cn1nnc(-c2ccccc2NC(=O)c2ccccc2F)n1	16	-2	5	2	107	9	nt
COc1ccc(-n2c(NC(=O)c3ccco3)c(C#N)c3nc4ccccc4nc32)cc1	nt	nt	nt	21*	nt	nt	-4
N=c1oc2c3c4c(cc2cc1C(=O)Nc1ccccc1)CCCN4CCC3	nt	nt	nt	29*	nt	nt	0
Cc1nc(SCC#N)c2c(C)c(C)sc2n1	1	2	-1	4	82	3	nt
COC(=O)c1sc2cnccc2c1N	4	-1	-13	24*	127	6	5
O=C(Nc1sc2c(c1C(=O)O)CCC2)c1cccs1	12	8	41	5	74	4	nt
c1csc(-c2nn3c(C4COc5ccccc5O4)nnc3s2)c1 (centres undefined)	-21	-6	-26	1	70	2	nt
O=C1c2ccccc2C(=O)C1c1ccncc1	3	8	-5	25*	91	2	7
COCCCNC(=O)Cn1nnc(-c2ccc(NC(=O)c3ccccc3F)cc2)n1	-12	4	-10	0	101	3	nt
CC(=O)C1=C(O)C(=O)N(Cc2ccco2)C1c1ccccc1 (centres undefined)	4	12	0	nt	99	2	nt
CC1CCN(C(=O)CSc2nc3c(cnn3-c3ccc(Cl)cc3)c(=O)[nH]2)CC1	6	4	2	nt	145	-1	nt
O=C(O)c1ccccc1C1c2ccccc2Oc2ccccc21	nt	-3	nt	nt	nt	nt	nt
c1ccc2c(-c3ccncc3)c[nH]c2c1	-23	-7	-16	21*	103	0	9
CCCc1nc2sc3ccccc3c(=O)c2c(=O)n1Cc1ccco1	70*[fluorescence artefact?]	1	64*	22*	69	5	6
Cc1ccc(C(=O)NCc2ccco2)cc1Br	9	1	5	2	86	3	nt
Nc1nc2c(c(=O)[nH]1)N[C@H](CCNc1ccc(C(=O)O)cc1)CN2	nt	-7	nt	nt	nt	nt	nt
O=C(Nc1cccnc1N1CCOCC1)c1cc2ccccc2oc1=O	-3	9	-13	nt	121	2	nt
CN(C)CCN1CCc2ccccc21	40	10	55*[fluorescence artefact?]	32*	48	4	45*
O=C(O)CCSC1=NCCN1	nt	-18	nt	nt	nt	nt	nt
COc1ccc(C(=O)NCC(=O)OCC(=O)c2ccc3c(c2)OCCO3)cc1	nt	nt	nt	0	nt	nt	nt
c1coc(-c2nnc3sc(Cc4cccs4)nn23)c1	87*[fluorescence artefact?]	12	67*	25*	49	7	5
O=C(c1ccco1)[C@@H]1[C@@H]2C(=O)N(c3ccc(Br)cc3)C(=O)[C@@H]2C2c3ccccc3C=CN21 (some centres undefined)	36	10	39	19*	107	-5	4
COC(=O)Cn1c2ccc(OC)cc2c2nc3ccccc3nc21	5	0	-4	-1	174	5	nt
CCCC(=O)Nc1ccc2oc(-c3ccncc3)nc2c1	6	-4	1	1	111	6	nt
CNC/C(Cl)=N/S(=O)(=O)c1ccc(C)cc1	nt	-1	nt	nt	nt	nt	nt
COc1ccccc1NC(=O)c1c(NC(=O)c2ccco2)sc2c1CCC2	70*[fluorescence artefact?]	0	34	-3	177	4	nt
CCOC(=O)C(C(=O)NCc1ccc(F)cc1)c1ncc(C(F)(F)F)cc1Cl (centres undefined)	nt	nt	nt	1	nt	nt	nt
CC(C)(C)c1ccc(-c2nnc(SCc3ccc(Cl)cc3)n2-c2cccc(C(F)(F)F)c2)cc1	nt	33	nt	nt	nt	nt	nt
